# Results reported in the supplement of paper PMC10849652.
# Targets with a hit are over-represented here; the source holds about 7,900 in all. About 0.6% of all pairs of compound and target were hits. A number with no mark means an inactive call.
# Legend:
# Test in all cases: log2 fold change, soluble protein after heating vs DMSO (PISA); higher = thermal stabilisation; K562 cells, 10 uM, 30 min; active = over 0.2 and 3.5 SD of the protein, either way, in both replicates (recomputed)
# erlotinib = compound: C#Cc1cccc(Nc2ncnc3cc(OCCOC)c(OCCOC)cc23)c1 [erlotinib]
# Method in brief: (§1)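 K562 cells at 2×10^6 cells/mL were treated for 30 min with 10 μM compound, and aliquots were heated for 3 min over 48°C-58°C before pooling. Extraction used PBS with 0.5% NP-40 at 4°C, and soluble protein was the supernatant after 21,000xg for 90 min, measured by TMTpro 16plex LC-MS/MS with channel sums equalised. Thermal stability values, relative to control samples and from duplicates, are log2 fold changes.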
# [1] = compound: C/C(=N\NC(=O)C1=CC(=CC=C1)S(=O)(=O)N2CCOCC2)/C3=C(C=CC(=C3)Cl)O
# Method in brief: as §1
# [2] = compound: C1=CC(=C(C=C1Cl)C2=NC3=NC=CN=C3C(=N2)NC4=CC=NC=C4)F
# Method in brief: as §1
# [3] = compound: C1=CC(=CC=C1C2=NC3=C(N2)C=C(C=C3)C(=O)N)OC4=CC=C(C=C4)Cl
# Method in brief: as §1
# [4] = compound: C1=CC2=C(C=CC(=C2)/C=C\3/C(=O)NC(=NCC4=CC=CS4)S3)N=C1
# Method in brief: as §1
# [5] = compound: C1=CC2=NC=CN=C2C=C1/C=C/3\C(=O)NC(=O)S3
# Method in brief: as §1
# [6] = compound: C1=CC=C(C=C1)C2=NC(=C(N2)C3=CC=NC=C3)C4=CC(=C(C=C4)Cl)O
# Method in brief: as §1
# [7] = compound: C1=CC=C2C(=C1)C3=NNC4=CC=CC(=C43)C2=O
# Method in brief: as §1
# [8] = compound: C1CCN(C1)C(=O)NC2=CC=CC(=C2)NC3=NC=C(C(=N3)NCCC4=CN=CN4)Br
# Method in brief: as §1
# [9] = compound: C1CN(CCC1(CC2=CC=C(C=C2)Cl)N)C3=NC=NC4=C3C=CN4
# Method in brief: as §1
# IRAK-1-4 Inhibitor I = compound: C1COCCN1CCN2C3=CC=CC=C3N=C2NC(=O)C4=CC(=CC=C4)[N+](=O)[O-] [IRAK-1-4 Inhibitor I]
# Method in brief: as §1
# ibrutinib = compound: C=CC(=O)N1CCC[C@@H](n2nc(-c3ccc(Oc4ccccc4)cc3)c3c(N)ncnc32)C1 [ibrutinib]
# Method in brief: as §1
# [10] = compound: CC(=O)c1cnc2ccc(-c3cc(Cl)c(O)c(Cl)c3)nc2c1N[C@H]1CC[C@H](CN(C)C)CC1
# Method in brief: as §1
# ralimetinib = compound: CC(C)(C)Cn1c(N)nc2ccc(-c3[nH]c(C(C)(C)C)nc3-c3ccc(F)cc3)nc21 [ralimetinib]
# Method in brief: as §1
# [11] = compound: CC(C)(O)CC(=O)NCCn1ccc2ncnc(Nc3ccc(Oc4cccc(C(F)(F)F)c4)c(Cl)c3)c21
# Method in brief: as §1
# [12] = compound: CC(C)C1=C2N=C(C=C(N2N=C1)NCC3=CC=CC=C3)NCCCCCCN
# Method in brief: as §1
# [13] = compound: CC(C)C[C@@H](C=O)NC(=O)[C@H](CC(C)C)NC(=O)[C@H](CC(C)C)NC(=O)OCc1ccccc1
# Method in brief: as §1
# pinometostat = compound: CC(C)N(C[C@H]1O[C@@H](n2cnc3c(N)ncnc32)[C@H](O)[C@@H]1O)[C@H]1C[C@@H](CCc2nc3cc(C(C)(C)C)ccc3[nH]2)C1 [pinometostat]
# Method in brief: as §1
# [14] = compound: CC1=C(C(CC(=O)N1)C2=CC=C(C=C2)C(F)(F)F)C(=O)NC3=C(C=C4C(=C3)C=NN4)F
# Method in brief: as §1
# [15] = compound: CC1=C(C2=C(C=C1)C(=O)C3=CC=CC=C3N2CCCN)C
# Method in brief: as §1
# Sequence of UniProt Q92878 (Q92878 whole entry, looked up): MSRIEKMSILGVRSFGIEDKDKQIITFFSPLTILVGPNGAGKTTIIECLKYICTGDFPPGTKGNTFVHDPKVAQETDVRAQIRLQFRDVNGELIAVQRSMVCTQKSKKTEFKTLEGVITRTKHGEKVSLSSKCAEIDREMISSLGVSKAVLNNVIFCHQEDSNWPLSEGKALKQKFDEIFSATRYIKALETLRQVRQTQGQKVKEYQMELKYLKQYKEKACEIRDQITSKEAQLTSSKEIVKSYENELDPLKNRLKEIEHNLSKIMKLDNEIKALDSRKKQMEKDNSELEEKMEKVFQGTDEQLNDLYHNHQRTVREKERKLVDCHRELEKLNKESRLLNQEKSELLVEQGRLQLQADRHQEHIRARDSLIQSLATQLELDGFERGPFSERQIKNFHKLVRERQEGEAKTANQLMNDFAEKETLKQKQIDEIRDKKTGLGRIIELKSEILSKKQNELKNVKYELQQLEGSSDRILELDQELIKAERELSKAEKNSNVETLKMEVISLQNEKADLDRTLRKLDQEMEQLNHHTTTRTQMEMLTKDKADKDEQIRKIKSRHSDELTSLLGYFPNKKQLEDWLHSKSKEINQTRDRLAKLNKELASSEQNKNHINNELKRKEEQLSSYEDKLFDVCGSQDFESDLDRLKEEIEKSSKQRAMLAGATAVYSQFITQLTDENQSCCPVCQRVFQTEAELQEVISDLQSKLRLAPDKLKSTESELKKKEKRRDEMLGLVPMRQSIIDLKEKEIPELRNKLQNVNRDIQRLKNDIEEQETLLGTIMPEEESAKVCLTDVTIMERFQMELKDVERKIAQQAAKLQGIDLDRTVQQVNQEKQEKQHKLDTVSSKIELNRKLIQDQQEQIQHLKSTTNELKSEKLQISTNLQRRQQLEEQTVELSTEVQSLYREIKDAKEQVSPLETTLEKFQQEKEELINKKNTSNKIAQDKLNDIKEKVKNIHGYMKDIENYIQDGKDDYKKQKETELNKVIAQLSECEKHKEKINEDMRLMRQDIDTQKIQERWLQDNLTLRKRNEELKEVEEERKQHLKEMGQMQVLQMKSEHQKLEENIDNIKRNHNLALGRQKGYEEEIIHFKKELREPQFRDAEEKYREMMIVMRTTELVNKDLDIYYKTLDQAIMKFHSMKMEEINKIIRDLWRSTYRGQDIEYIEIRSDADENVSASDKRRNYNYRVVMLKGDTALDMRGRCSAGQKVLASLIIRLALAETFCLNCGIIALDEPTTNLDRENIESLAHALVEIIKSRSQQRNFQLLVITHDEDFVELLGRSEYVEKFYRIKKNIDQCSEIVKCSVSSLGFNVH
# Sequence of UniProt Q9NW64 (Q9NW64 whole entry, looked up): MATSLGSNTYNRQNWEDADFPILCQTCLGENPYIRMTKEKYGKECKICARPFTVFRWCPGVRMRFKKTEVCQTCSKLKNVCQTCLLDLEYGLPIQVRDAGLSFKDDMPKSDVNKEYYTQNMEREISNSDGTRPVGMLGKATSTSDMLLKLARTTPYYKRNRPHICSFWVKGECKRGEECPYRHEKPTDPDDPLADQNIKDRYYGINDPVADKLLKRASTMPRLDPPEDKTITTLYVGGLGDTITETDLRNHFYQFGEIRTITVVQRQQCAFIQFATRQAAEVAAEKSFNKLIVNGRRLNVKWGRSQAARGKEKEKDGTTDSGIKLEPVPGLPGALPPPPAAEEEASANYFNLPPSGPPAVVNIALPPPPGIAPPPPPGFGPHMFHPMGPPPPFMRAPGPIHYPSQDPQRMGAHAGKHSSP
# Sequence of UniProt Q86VR2 (Q86VR2 whole entry, looked up): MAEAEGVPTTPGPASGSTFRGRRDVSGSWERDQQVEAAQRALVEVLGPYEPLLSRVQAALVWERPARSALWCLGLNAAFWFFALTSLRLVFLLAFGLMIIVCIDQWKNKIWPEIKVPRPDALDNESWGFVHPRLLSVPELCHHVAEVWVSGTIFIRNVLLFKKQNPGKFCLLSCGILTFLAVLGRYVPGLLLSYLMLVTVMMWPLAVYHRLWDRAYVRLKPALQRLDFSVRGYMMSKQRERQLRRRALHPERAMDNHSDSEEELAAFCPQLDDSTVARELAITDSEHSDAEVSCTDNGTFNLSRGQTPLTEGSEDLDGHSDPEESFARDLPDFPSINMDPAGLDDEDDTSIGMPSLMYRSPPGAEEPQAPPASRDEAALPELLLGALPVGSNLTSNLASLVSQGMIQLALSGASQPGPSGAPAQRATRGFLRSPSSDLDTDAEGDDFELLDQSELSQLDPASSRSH
# Sequence of UniProt O95059 (O95059 whole entry, looked up): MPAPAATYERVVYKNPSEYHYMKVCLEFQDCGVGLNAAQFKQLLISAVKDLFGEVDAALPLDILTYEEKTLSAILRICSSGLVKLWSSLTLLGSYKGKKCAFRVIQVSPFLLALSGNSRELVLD
# Sequence of UniProt Q9H2M9 (Q9H2M9 whole entry, looked up): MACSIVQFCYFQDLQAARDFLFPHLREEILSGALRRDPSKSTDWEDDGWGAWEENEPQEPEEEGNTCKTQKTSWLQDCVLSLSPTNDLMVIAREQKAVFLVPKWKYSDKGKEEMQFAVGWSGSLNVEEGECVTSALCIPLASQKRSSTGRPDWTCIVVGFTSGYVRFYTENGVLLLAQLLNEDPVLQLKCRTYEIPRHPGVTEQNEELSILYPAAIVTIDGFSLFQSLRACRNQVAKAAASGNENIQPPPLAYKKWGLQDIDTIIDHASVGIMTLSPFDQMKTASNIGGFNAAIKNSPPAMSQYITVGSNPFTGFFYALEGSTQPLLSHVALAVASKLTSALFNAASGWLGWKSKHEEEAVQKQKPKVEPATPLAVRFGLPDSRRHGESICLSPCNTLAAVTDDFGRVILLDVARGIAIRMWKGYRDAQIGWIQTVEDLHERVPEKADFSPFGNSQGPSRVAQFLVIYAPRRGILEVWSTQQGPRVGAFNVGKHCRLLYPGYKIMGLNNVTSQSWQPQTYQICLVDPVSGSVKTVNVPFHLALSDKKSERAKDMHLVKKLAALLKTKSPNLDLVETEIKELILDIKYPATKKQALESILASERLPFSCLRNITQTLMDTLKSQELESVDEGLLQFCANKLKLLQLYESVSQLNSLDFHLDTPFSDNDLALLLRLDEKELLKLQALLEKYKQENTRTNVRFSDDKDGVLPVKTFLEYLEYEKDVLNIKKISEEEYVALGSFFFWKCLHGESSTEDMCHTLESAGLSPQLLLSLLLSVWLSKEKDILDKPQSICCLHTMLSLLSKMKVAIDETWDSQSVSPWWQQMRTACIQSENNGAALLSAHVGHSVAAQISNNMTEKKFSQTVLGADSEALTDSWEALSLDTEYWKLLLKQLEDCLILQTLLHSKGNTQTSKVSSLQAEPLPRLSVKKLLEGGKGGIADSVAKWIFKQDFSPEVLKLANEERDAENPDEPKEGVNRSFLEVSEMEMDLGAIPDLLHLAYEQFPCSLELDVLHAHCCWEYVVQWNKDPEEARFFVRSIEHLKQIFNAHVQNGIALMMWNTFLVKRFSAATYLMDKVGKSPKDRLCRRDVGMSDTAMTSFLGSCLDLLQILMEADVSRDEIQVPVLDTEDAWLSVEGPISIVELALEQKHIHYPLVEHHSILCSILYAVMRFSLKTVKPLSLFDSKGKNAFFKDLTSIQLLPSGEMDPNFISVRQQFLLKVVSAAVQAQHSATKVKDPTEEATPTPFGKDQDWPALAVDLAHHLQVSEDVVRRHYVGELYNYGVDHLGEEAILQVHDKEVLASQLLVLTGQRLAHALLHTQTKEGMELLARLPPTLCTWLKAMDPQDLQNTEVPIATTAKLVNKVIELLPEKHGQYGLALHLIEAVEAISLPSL
# Sequence of UniProt P46063 (P46063 whole entry, looked up): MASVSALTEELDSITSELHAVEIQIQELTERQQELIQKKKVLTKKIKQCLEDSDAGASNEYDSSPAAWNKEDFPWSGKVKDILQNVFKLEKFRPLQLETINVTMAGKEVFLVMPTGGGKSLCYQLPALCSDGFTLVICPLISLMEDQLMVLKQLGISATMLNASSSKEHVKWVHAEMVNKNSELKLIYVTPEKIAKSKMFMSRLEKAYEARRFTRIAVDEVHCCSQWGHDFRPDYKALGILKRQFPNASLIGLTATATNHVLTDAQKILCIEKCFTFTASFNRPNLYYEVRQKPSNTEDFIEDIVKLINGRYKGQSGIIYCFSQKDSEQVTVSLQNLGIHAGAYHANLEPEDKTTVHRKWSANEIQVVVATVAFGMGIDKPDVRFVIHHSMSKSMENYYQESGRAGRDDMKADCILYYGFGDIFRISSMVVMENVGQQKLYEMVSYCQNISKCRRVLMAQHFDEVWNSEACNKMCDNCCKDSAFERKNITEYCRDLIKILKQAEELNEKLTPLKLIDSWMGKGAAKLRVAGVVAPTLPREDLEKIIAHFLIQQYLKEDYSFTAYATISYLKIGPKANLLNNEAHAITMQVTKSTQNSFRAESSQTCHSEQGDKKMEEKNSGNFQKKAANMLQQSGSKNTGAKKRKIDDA
# Sequence of UniProt Q15758 (Q15758 whole entry, looked up): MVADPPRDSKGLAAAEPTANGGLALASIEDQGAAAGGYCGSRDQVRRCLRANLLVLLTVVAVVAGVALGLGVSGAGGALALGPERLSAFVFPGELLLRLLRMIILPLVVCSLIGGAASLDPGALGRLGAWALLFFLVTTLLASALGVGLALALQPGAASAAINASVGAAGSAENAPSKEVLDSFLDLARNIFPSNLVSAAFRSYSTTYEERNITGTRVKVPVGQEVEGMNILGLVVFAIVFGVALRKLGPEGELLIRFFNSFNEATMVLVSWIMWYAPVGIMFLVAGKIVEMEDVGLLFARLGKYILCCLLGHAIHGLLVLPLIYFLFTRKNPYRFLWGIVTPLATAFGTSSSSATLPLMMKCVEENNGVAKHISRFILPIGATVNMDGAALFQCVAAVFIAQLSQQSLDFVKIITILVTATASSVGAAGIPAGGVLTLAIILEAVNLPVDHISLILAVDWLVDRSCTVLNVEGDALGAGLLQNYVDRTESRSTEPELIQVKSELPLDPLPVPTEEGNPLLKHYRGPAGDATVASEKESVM
Target,log2 fold change (erlotinib),log2 fold change [1],log2 fold change [2],log2 fold change [3],log2 fold change [4],log2 fold change [5],log2 fold change [6],log2 fold change [7],log2 fold change [8],log2 fold change [9],log2 fold change (IRAK-1-4 Inhibitor I),log2 fold change (ibrutinib),log2 fold change [10],log2 fold change (ralimetinib),log2 fold change [11],log2 fold change [12],log2 fold change [13],log2 fold change (pinometostat),log2 fold change [14],log2 fold change [15]
RPA1 (UniProt P27694),0.003,0.07,0.147,0.008,-0.005,0.003,0.027,0.075,-0.013,-0.021,-0.026,-0.022,-0.03,-0.008,-0.053,-0.019,-0.027,-0.021,-0.007,0.202
RAD50 isoform 2 (UniProt Q92878),0.02,0.034,0.076,0.001,0.029,0,0.02,0.015,-0.034,0.029,-0.005,-0.004,-0.099,-0.03,-0.003,-0.002,-0.014,-0.013,-0.008,0.006
RETREG3 (UniProt Q86VR2),0.004,0.072,0.037,0.031,-0.053,0.07,0.062,-0.087,-0.029,0.032,0.117,-0.002,-0.01,-0.036,-0.04,-0.167,0.007,0.035,-0.024,-0.016
SEC24A (UniProt O95486),0.084,0.097,0.031,-0.018,0.033,-0.022,0.036,0.022,-0.026,0.011,-0.038,-0.017,-0.013,0.018,-0.066,-0.057,-0.005,0.005,0.009,0.019
SCPEP1 (UniProt Q9HB40),-0.002,0.017,0.064,0.015,-0.024,0.058,-0.013,0.017,-0.012,0.079,0.044,0.072,-0.008,-0.005,-0.038,-0.5 (active),0.007,-0.032,-0.006,0.073
RBM22 (UniProt Q9NW64),-0.013,-0.037,-0.061,-0.009,-0.117,0.038,-0.084,-0.051,0,0.121,0.014,-0.032,0.029,0.048,0.071,0.068,0.104,0.015,0.041,0.124
SLC1A5 (UniProt Q15758),-0.001,0.003,0.043,0.002,-0.051,0.006,0.075,-0.046,-0.052,0.089,0.035,0.028,0.013,0.046,-0.002,0.23,-0.052,-0.034,-0.012,-0.014
RAVER1 (UniProt E9PAU2),0.218,0.403,0.042,0.009,0.002,-0.06,0.257,-0.084,-0.05,-0.011,-0.062,0.033,-0.308,0.082,-0.263,-0.409,-0.042,0.052,0.016,-0.694
SKP1 (UniProt P63208),-0.003,-0.036,0.05,-0.011,-0.048,0.045,0.047,0.009,-0.006,0.03,0.069,0.054,0.03,-0.02,-0.045,0.068,-0.069,-0.08,0.042,-0.049
RECQL (UniProt P46063),-0.019,0.072,0.066,-0.005,0.046,0.004,-0.004,-0.003,-0.062,0.01,0.013,0.002,-0.023,-0.024,-0.039,-0.033,-0.02,-0.013,-0.031,0.266 (active)
RAB3IL1 (UniProt E9PK89),-0.238,-0.055,0.116,-0.001,0.058,0.104,-0.028,0.197,-0.162,0.004,-0.012,-0.021,-0.006,-0.018,-0.127,-0.032,0.006,0.017,0.08,-0.005
RPP14 (UniProt O95059),-0.047,0.09,-0.077,0.059,-0.046,-0.023,0.012,-0.022,-0.017,0.021,-0.035,0.073,-0.021,0.009,0.051,-0.021,0,0.021,0.041,-0.04
RAB3GAP2 (UniProt Q9H2M9),0.068,0.083,-0.043,-0.058,0.035,-0.011,-0.025,0.004,-0.068,-0.018,-0.079,-0.016,-0.031,0.03,0,-0.26 (active),0.026,0.115,0.004,-0.016
RAC3 (UniProt P60763),0.05,-0.016,0.029,-0.042,0.009,0.02,-0.009,-0.09,-0.007,0.005,0.115,0.022,0.104,-0.008,0.032,0.082,-0.009,-0.081,0.003,0.102
RBM12 (UniProt Q9NTZ6),0.092,0.187,0.123,-0.022,0.117,-0.003,-0.008,0.011,-0.046,0.006,-0.042,-0.018,-0.135,-0.037,-0.145,-0.237,0.009,-0.043,0.012,-0.007
SAMSN1 isoform 3 (UniProt Q9NSI8),0.027,0.012,-0.006,0.001,0.037,0.021,-0.009,-0.022,0.007,-0.114,0.028,-0.021,-0.125,-0.016,-0.034,-0.095,0.041,0.014,0.023,0.008
